# High-throughput results as filed in PubChem.
# Compounds with a hit are over-represented: about 3.4% of the library has one in this group of screens.
# VDR inh = blocks the human vitamin D receptor; VDR-SRC2-3 peptide fluorescence polarization, 2 h; 400,000 tested, 0.93% active; Potency, µM, without a hit: max response, negative = inhibition, usual class: inhibitors; P11473; note: % is set by controls: 0 for no effect and ±100 for the full control effect
#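 FP read-out; VDR + SRC2-3 coactivator peptide; 23 nl compound by pintool; 2 h RT incubation; reagents held at 4 deg C, protected from light.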
# PKM2 act = activators of human pyruvate kinase M2; P14618; purified PKM2, Kinase-Glo ATP luminescence, activation; response scale: 0% is enzyme alone, no compound; Potency, µM (highest dose often 57.5 µM), without a hit: at the highest dose activation, actives largely listed as activators; 260,000 tested, 0.34% active; AID 1631; note: % is set by controls: 0 for no effect and ±100 for the full control effect; nearly all actives have a fitted effect of over 55% in size
# Target sequence (P14618 whole entry, looked up): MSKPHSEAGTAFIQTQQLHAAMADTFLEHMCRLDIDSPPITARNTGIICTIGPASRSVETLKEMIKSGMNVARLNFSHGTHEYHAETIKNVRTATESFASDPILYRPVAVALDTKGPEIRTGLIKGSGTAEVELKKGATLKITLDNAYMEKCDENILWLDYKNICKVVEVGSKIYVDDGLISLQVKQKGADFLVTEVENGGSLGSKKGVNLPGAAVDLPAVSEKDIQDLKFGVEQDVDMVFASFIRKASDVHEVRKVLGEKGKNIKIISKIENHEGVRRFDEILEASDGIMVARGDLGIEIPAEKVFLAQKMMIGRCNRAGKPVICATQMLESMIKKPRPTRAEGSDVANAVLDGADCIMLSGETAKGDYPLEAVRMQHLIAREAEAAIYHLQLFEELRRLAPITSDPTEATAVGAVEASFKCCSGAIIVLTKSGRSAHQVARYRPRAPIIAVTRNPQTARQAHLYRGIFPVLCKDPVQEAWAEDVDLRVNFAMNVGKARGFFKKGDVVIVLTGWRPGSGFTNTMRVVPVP
#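 Kinase-Glo luminescence reports ATP generated from ADP (0.1 mM) and PEP (0.5 mM) by purified hPK-M2 after 1 h at room temperature, pH 7.2 imidazole buffer; intermediate enzyme activity allows detecting inhibitors and activators.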
# PLK1 PBD block = PLK1 (human) polo-box domain binding inhibition | P53350 | Plk1 PBD binding of FITC phosphopeptide, fluorescence polarization | Potency, µM, for the others: max response, negative = inhibition, usual class: inhibitors | 360,000 tested, 2.8% active | AID 720504; note: series mostly up to about 57 µM; % is set by controls: 0 for no effect and ±100 for the full control effect; nearly all actives have a fitted effect of over 65% in size
# GLS inh = inhibitors of human glutaminase (GLS); O94925; GLS enzymatic activity, qHTS titration; Potency, µM (doses to about 45.5 µM), for inactives: at the highest dose activity change, negative = inhibition, actives largely listed as inhibitors; 410,000 tested, 0.21% active; AID 624170; note: % is set by controls: 0 for no effect and ±100 for the full control effect
#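 Two-point fluorescence kinetic (t0, 30 min RT) for hKGA; glutamate detected via glutamate oxidase–HRP–Amplex Red. Substrate: 1 mM L-glutamine solution; buffer 45 mM KH2PO4, pH 8.2.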
# KAT2A inh = blocks human GCN5L2 histone acetyltransferase; AID 504327; 390,000 tested, 0.21% active; GCN5L2 HAT assay, ThioGlo1 CoA-SH fluorescence; Potency, µM (series often up to 58.9 µM), without a hit: at the top dose activity change, negative = inhibition, most hits filed as inhibitors; Q92830; note: % is set by controls: 0 for no effect and ±100 for the full control effect
#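 Enzyme at 20nM final was mixed with library compounds for 15 min at room temperature. Peptide H3(1-25) at 75uM, acetyl-CoA at 70uM and ThioGlo1 at 50uM were then added. Plates were read immediately and after 20 min (Ex340nm/Em540nm).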
# Mito fusion act = blocks mitochondrial division or promotes mitochondrial fusion; 320,000 tested, 0.23% active; Potency, µM (doses to about 46.1 µM), for inactives: top-dose growth rescue (activation), hits mostly activators; S. cerevisiae fusion-defective mutant growth rescue, CellTiterGlo 48 h; AID 485298; note: % of control where 0% means no effect; nearly all actives have a fitted effect of over 45% in size
#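 Luminescent cell viability in 1536-well qHTS format served as the measure of rescued growth in ts fusion-mutant S. cerevisiae cultured on non-fermentable YPEG for 48 hours at 37C.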
# Starred values were filed as active, the others as inactive; ? = inconclusive; . = no result given; [ ] = another dose, or the depositor's remark. Calls come from the whole dose curve; as a rule, active = well fitted curve in the direction sought with a large enough effect; inconclusive = small, poorly fitted or top-dose-only effect, or another doubt; inactive = no such curve, though single readings can be large; an effect the other way counts as inactive or inconclusive. Potency is the fitted concentration of half-maximal effect.
SMILES,VDR inh,PKM2 act,PLK1 PBD block,GLS inh,KAT2A inh,Mito fusion act
COc1ccc(C(=O)Nc2ccc(NC(=O)c3cccs3)c(OC)c2)cc1Cl,-13%,0%,7%,-16%,1%,-10%
CC1(C)CC(=O)C2=C(C1)Nc1[nH]c(=S)[nH]c(=O)c1C2c1ccccc1 (stereo not drawn),-21%,-2%,?,-18%,-7%,6%
O=C(O)CCC/C=C\C/C=C\C=C\[C@@H](O)C/C=C\CCCCCO,11%,.,.,.,.,.
Cc1ccc(-c2cc(C(=O)NCc3ccccn3)c3ccccc3n2)cc1C,?,1%,24µM*,3%,-10%,7%
Cc1cccc(NC(=O)CNC(=O)c2ccc(S(=O)(=O)NCc3ccco3)cc2)c1C,.,.,-16%,-5%,.,.
CCCS(=O)(=O)NC(=O)C1(C)CCN(C(=O)COc2ccccc2)C1 (stereo not drawn),.,.,-1%,21%,.,.
Cc1ccc(-n2c(N)c(C(=O)N3CCCCC3)sc2=S)cc1,?,2%,24µM*,-15%,-21%[0.501 µM],-1%
CCc1ccc(CNC(=O)C2CCCN(S(=O)(=O)c3ccc4c(ccn4C)c3)C2)cc1 (stereo not drawn),5%,.,.,-12%,-2%,.
Cc1sc(NC(=O)C2CCCO2)c(C(N)=O)c1C (stereo not drawn),?,1%,17µM*,0%,-12%,-2%
CN(C)CCC(=O)C(Cc1ccccc1)c1ccccc1 (stereo not drawn),45µM*,.,4.7µM*,28%,.,.
N#CN=c1snc(-c2ccccc2Cl)n1-c1ccccc1Cl,-11%,.,.,.,.,.
COc1ccc(CCNC(=O)CSC(=O)c2ccccc2)cc1OC,?,23%,21µM*,7%,-8%,0%
O=C(O)CC/C(=N/NC(=O)c1cn(-c2ccccc2)nc1-c1ccccc1)C(=O)O,-8%,-19%,?,12%,-1%,0%
CCc1ccccc1NC(=O)c1nnn(CC(=O)Nc2cccc(C)c2)c1N,-1%,3%,-8%,4%,-6%,1%
O=[N+]([O-])c1ccc(Cc2ccccn2)c([N+](=O)[O-])c1,-7%,.,-5%,6%,.,.
CC(C)[C@H]1COCCS(=O)(=O)N1Cc1ccccc1-c1ccc(C(C)(C)C)cc1,-4%,.,-6%,-2%,-10%,.
Nc1sc2c(c1C(=O)NCCc1ccccc1)CCC2,?,0%,?,-1%,-3%,15%
CCN(C(=O)COC(=O)c1c2c(nc3ccccc13)/C(=C/c1ccccc1)CC(C)C2)C1CCS(=O)(=O)C1 (stereo not drawn),-9%,3%,0%,8%,-11%,20µM*
Oc1cc(CNCc2ccccc2)c(O)cc1CNCc1ccccc1,-27%,.,?,18µM*,.,.
CCCc1c(C(=O)N/N=C/C2CC=CCC2)nnn1-c1nonc1N (stereo not drawn),.,.,-19%,1%,.,.
Cc1ccccc1NC(=O)COC(=O)CCc1ccccc1,-11%,-3%,6µM*,68%,-6%,5%
O=c1cc(CSc2nnnn2-c2ccccc2)nc2scc(-c3ccccc3)n12,8%,25µM*,?,2%,-18%,-4%
COc1cccc(CNC(=O)C2Cc3ccccc3CN2C(C)=O)c1 (stereo not drawn),?,.,30µM*,-1%,-3%,1%
Cn1nnc2c(N3CCN(c4ccccc4F)CC3)ncnc21,3%,.,.,2%,-5%,.
CNc1ccc2c3c(cccc13)C(=O)N(C)C2=O,15%,.,3µM*,-1%,-11%,6%
SMILES,VDR inh,PKM2 act,PLK1 PBD block,GLS inh,KAT2A inh,Mito fusion act
C/C=C/Cn1c(SCc2ccc(C)cc2)nc2c1c(=O)[nH]c(=O)n2C,?,-1%,21µM*,1%,-2%,7%
CCOC(=O)c1c(-c2ccc(F)cc2)csc1NC(=O)CCN1CCOCC1,-1%,-5%,-3%,0%,-7%,11µM*
C=CCOc1ccc(/C=C\c2nc(O)c([N+](=O)[O-])c(=O)[nH]2)cc1OCC,?,.,-15%,-21%,-3%,7%
O=C(CCC(=O)N(CC(=O)NC1CCCCC1)c1ccc2c(c1)OCCO2)Nc1ccccn1,.,1%,.,.,0%,22µM*
CCN(CC)C(=O)CC(c1ccc(OC)cc1)c1c(OC)cc(OC)c2c(-c3ccccc3)cc(=O)oc12 (stereo not drawn),-3%,.,.,.,.,.
CN1CCCCCC1=Nc1ccc([N+](=O)[O-])cc1,3%,.,-12%,-7%,.,.
Cc1ccc(-n2c(-c3ccco3)n[nH]c2=S)cc1,-15%,-10%,-7%,-10%,-1%,0%
Cc1cc(C)n(-c2nc(C)nc(N)n2)n1,-7%,6%,12µM*,21%,3%,-9%
CCCNS(=O)(=O)c1ccc(CCC(=O)N2CCN(CC)CC2)cc1,4%,-8%,-4%,16%,-1%,3%
Cc1ccc(Nc2n[nH]c(=S)s2)cc1,.,.,24µM*,20%,.,.
O=[N+]([O-])c1ccccc1S(=O)(=O)N1CCN(c2ccccc2)CC1,-11%,2%[11.5 µM],-6%,-5%,-4%,-2%
CCOC(=O)/C=C/C(=O)OCC(=O)Nc1ccc(OC)c(Cl)c1,79µM*,1%,?,-1%,-1%,-14%
Cc1ccc(C)n1-c1sccc1C(=O)O,31%,1%,3.8µM*,?,?,2%
Cc1cc(C)c(S(=O)(=O)N2CCN(C(=O)C(C)Cn3cncn3)CC2)c(C)c1 (stereo not drawn),-15%,-1%,6%,2%,-5%,-4%
Cc1cccc(C)c1-n1nnnc1C(c1ccnc2ccccc12)N(C)Cc1ccc(Cl)c(Cl)c1 (stereo not drawn),.,.,-9%,4%,.,.
C=Cc1ccc(CN2CCCN(Cc3ccc(F)cc3)S2(=O)=O)cc1,4%,.,2%,-8%,-3%,-14%
CC1(Oc2ccc(F)cc2)CCN(Cc2ccccc2OC(F)F)C1 (stereo not drawn),.,.,2%,19%,.,.
O=C1CC(c2ccc(F)cc2)c2cc3c(cc2N1)CCC3 (stereo not drawn),2%,4%,-3%,1%,29%,11µM*
CNc1ncncc1-c1ccccc1C,71µM*,.,.,.,0%,.
COc1ccc2[nH]c(C)c(CCN3C(=O)C4CC=CCC4C3=O)c2c1 (stereo not drawn),?,20%,21µM*,17%,-5%,3%
Cn1c(CCc2nc3ccccc3[nH]2)nnc1SCC#N,-19%,7%,19µM*,0%,-9%,26%
COc1ccc(NS(=O)(=O)c2cc(NC(=O)c3cnccn3)ccc2N2CCCC2)cc1,?,-15%,21µM*,-9%,-7%,19%
Oc1ccc(-c2cn3c(n2)SCC3)cc1O,-14%,-8%,24µM*,?,-5%[0.501 µM],-1%
